The full list was thinned out, with hits kept by preference.
ERG-DNA inh = qHTS for Small Molecule Inhibitors of the ERG Ets/DNA interaction. Transcriptional regulator ERG (Homo sapiens), P11308. fluorescence polarization, His-ERG Ets domain / labelled DNA. Potency, µM (highest dose often 76.9 µM), for inactives: at the top dose FP activity, negative = inhibition, hits mostly inhibitors. 370,000 compounds, 0.028% hits. AID 624246, 2012; active means well fitted inhibition curve with a large enough effect in the polarisation, with a control signal flat; inconclusive means small, poorly fitted or top-dose-only effect, or effect the other way, or a change in a side signal; inactive means no such curve, though single readings can be large or run the other way; the % refers to the polarisation;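 further: polarization taken with two DNA probes labelled with fluorescein and Texas red; potency means the concentration at half of the fitted maximal effect; % of control where 0% means no effect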
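His-tagged ERG Ets domain (1 uM in the protein solution; 300mM KCl, 50mM Tris-HCl, 1mM EDTA, 1mM DTT, pH 7.5) received compound, then a probe mix of 5 nM fluorescein-DNA and 100nM Texas-615-DNA. Fluorescence polarization was read for both dyes.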
Giardia kill = Small Molecules that selectively kill Giardia lamblia: qHTS | Giardia lamblia trophozoite viability | activity change, % at 7.66 µM, hits read low | 340,000 compounds, 0.15% hits; in the data active means activity change below about -80%; inconclusive means between about -30% and that limit;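 further: parasites exposed to compound for two days anaerobically before the ATP read; on the % scale 0 is the no-effect control and ±100 the full control effect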
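Luminescent ATP signal served as the viability read-out, measured 15-30 min after adding ATP detection reagent to trophozoites that had been incubated with compounds for 48 hrs at 37 deg C anaerobically at 100 cells/well.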
RORg inh = qHTS for inhibitors of ROR gamma transcriptional activity; Potency, µM (doses to about 53.6 µM), without a hit: at the highest dose activity change, negative = inhibition, hits mostly inhibitors; 310,000 compounds, 5.4% hits; Nuclear receptor ROR-gamma (Mus musculus), P51450; Drosophila S2 Gal4-RORgamma UAS-luciferase reporter, 20 h; further: potency means the concentration at half of the fitted maximal effect; on the % scale 0 is the no-effect control and ±100 the full control effect; nearly all actives have a fitted effect of over 60% in size
Target sequence (P51450 whole entry, looked up, the tested form may be a part): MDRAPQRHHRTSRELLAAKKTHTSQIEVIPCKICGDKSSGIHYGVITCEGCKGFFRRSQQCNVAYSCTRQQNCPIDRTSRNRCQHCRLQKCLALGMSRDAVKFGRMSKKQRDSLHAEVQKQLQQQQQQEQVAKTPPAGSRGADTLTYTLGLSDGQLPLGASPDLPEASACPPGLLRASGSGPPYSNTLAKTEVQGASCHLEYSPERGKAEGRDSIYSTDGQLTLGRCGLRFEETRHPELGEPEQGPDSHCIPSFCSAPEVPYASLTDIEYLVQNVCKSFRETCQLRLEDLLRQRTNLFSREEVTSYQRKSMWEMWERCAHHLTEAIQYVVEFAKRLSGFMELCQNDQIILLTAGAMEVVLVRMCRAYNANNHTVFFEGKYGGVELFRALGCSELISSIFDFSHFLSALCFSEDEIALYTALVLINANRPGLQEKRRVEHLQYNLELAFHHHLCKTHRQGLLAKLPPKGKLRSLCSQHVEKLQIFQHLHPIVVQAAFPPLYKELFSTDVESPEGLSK
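Read-out: Photinus luciferase luminescence; inhibitors lower reporter signal. Insect Schneider cells with Gal4-ROR gamma fusion under metallothionein promoter, UAS reporter; 700 uM final copper sulfate induction, 20 hr, ambient temperature.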
Gal4-VP16 FLuc = VP16 counterscreen qHTS for inhibitors of ROR gamma transcriptional activity. Drosophila S2 Gal4-VP16 UAS-luciferase, luminescence, 20 h. Potency, µM (series often up to 53.6 µM), without a hit: at the top dose activity, negative = inhibition, hits mostly inhibitors. 310,000 compounds, 3.5% hits;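 further: Gal4-VP16 expression switched on by copper sulfate through the metallothionein promoter; potency means the concentration at half of the fitted maximal effect; on the % scale 0 is the no-effect control and ±100 the full control effect; nearly all actives have a fitted effect of over 50% in size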
Integrin act MD = qHTS for Activators of Integrin-Mediated Alleviation for Muscular Dystrophy. alpha7betagal myoblasts, beta-gal FDG fluorescence, 48 h. Potency, µM (series often up to 38.3 µM), inactives show top-dose activation, hits mostly activators. 350,000 compounds, 0.064% hits. AID 624291, 2012;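 further: potency means the concentration at half of the fitted maximal effect; 100% = response of the positive control SU9516; nearly all actives have a fitted effect of over 60% in size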
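alpha7betagal+/- myoblasts (passage 13, 250/well) treated 48 h at 37C with compounds at 1:260 dilution of DMSO stock. Lysed, then beta-galactosidase activity read as FDG fluorescence (ex 480/em 540) after 30 min, with pre-read for autofluorescence.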
* hit, by the source's call; ? = inconclusive; . = no result shown; [ ] = dose if it differs, or a comment. Unless noted, the call rests on the fitted dose curve; in most records, active means well fitted curve in the direction sought with a large enough effect; inconclusive means small, poorly fitted or top-dose-only effect, or another doubt; inactive means no such curve, though single readings can be large; an effect the other way counts as inactive or inconclusive.

SMILES	ERG-DNA inh	Giardia kill	RORg inh	Gal4-VP16 FLuc	Integrin act MD
COc1cccc(CN(C)C(=S)Nc2ccc(C)c(C)c2)c1	-2%	-21	11µM*	20%[10 µM]	-64%
O=C(N/N=C/c1cc(Br)cc(Br)c1O)c1cccc(N2CCCC2=O)c1	2%	1	3.5µM*	10µM*	-41%
O=C(CSCc1ccccc1Br)NNC(=S)NCc1ccco1	7%	0	?	10µM*	-7%
COc1ccccc1-c1nnc(NC(=O)CCS(=O)(=O)c2ccccc2)o1	3%	22	10µM*	10µM*	-50%
C=C(C)Cn1c(-c2ccncc2)n[nH]c1=S	3%	21	13µM*	-15%	-2%
COC(=O)CC1Oc2ccc(F)cc2-n2cc(-c3ccc(Cl)cc3)nc21 (centres undefined)	-1%	.	.	.	.
Oc1ccc(C[C@@H]2CNC(=S)N2CCc2cc(C(F)(F)F)cc(C(F)(F)F)c2)cc1	-2%	-16	?	?	0%
COc1ccc(-c2cc(=O)c3c(O)cc(O[C@H]4OC(COC5OC(C)C(O)C(O)[C@H]5O)C(O)C(O)C4O)cc3o2)cc1O (some centres undefined)	.	.	9%	-5%	.
CCC(CC)NC(=O)CO/N=C/c1ccccc1OC(F)F	-2%	-4	-9%	-13%	45%
COC(=O)c1ccccc1NC(=S)NC(C)=O	-25%	-6	?	22%	-4%
COc1cc(OC)c(NS(=O)(=O)c2cc(C(=O)NCCCN3CCOCC3)ccc2C)cc1Cl	.	.	.	.	-17%
Cc1cc(C)c2nc(NNC(=O)c3ccc(S(=O)(=O)N4CCCCC4)cc3)sc2c1	0%	-25	3.2µM*	8.9µM*	-43%
S=C(c1cccs1)N1CCCC1	-8%	0	25%[0.365 µM]	.	-8%
Cc1ccc(C2=NN(C(=O)CCl)C(c3ccco3)C2)o1 (centres undefined)	14%	27	11µM*	?	-71%
Cc1ccc(C(=O)NC2CCCc3ccccc32)cc1[N+](=O)[O-] (centres undefined)	-10%	-20	7%	-23%	0%
NC(=O)C1CCN(C(=O)COc2ccc3ccccc3c2Br)CC1	0%	-20	1.8µM*	?	-42%
COc1cc(S(=O)(=O)NCc2ccncc2)ccc1Br	15%	-3	27%	7.1µM*	-26%
O=C(NC1CCCCCC1)C(=O)NC1CCCC1	-5%	4	25%	-5%	11%
COc1cnc(-c2ccccc2)nc1Oc1ccc(C(C)(C)C)cc1	-12%	0	41%	2%	-31%
CC12CCC(c3n[nH]c(=S)nc31)C2(C)C (centres undefined)	.	9	13µM*	?	32%
C/C(=N\NC(=O)c1nnn(-c2nonc2N)c1CN(C)c1ccccc1)c1ccccc1O	-7%	5	1.6µM*	4µM*	-17%
NC(=O)c1cc2cc([N+](=O)[O-])ccc2oc1=O	-21%	-8	-1%	-2%	18%
CCCn1c(C)cc(C(=O)COc2ccc(C)nc2[N+](=O)[O-])c1C	0%	?	?	1%	-18%
Cc1cc(C)c(NC(=O)CSc2nc(COc3ccccc3)nc3ccccc23)c(C)c1	.	-17	?	16µM*	-15%
O=C1CC(C2CCCO2)C(=O)N1c1ccc(Cl)c(Cl)c1 (centres undefined)	0%	-3	?	11µM*	-12%
SMILES	ERG-DNA inh	Giardia kill	RORg inh	Gal4-VP16 FLuc	Integrin act MD
Cc1cc(=O)[nH]c(Nc2ccc(N(C)C)cc2)n1	4%	9	-27%	5%	16%
C=CCN(CC=C)S(=O)(=O)c1ccc(C(=O)Nc2nnc(COC)o2)cc1	4%	1	2µM*	7.1µM*	?
COc1ccc(NC(=S)NCC(c2ccco2)N2CCCC2)cc1 (centres undefined)	14%	4	?	-6%	-9%
Cc1ccccc1C(=O)Nc1nnc(SC(C)C)s1	5%	-12	2.5µM*	0%	10µM*
O=C(CSc1nnc(NC(=O)c2cccc(F)c2)s1)NCc1ccco1	-4%	-19	-6%	-6%	-19%
Cc1cc(C)cc(-n2c(SCC(=O)N3CCCCCC3)nc3c([nH]c4ccccc43)c2=O)c1	-3%	.	.	.	.
COc1cc2[nH]c(=S)nc(NCc3cccnc3)c2cc1OC	-3%	-16	1%	-6%	-10%
